PubChem BioAssay AID624495 (National Center for Advancing Translational Sciences (NCATS), 2012)
Results filed as inconclusive are left out. Active and inactive are the calls of the source. Calls follow the shape of the dose curve; as a rule, active = well fitted inhibition curve with a large enough effect; inconclusive = small, poorly fitted or top-dose-only effect, or another doubt; inactive = flat fitted curve, though single readings scatter.

target: D(2) dopamine receptor (Homo sapiens) (UniProt P14416); test: HTS Assay for Allosteric Antagonists of the Human D2 Dopamine Receptor: SAR in D2 Beta Arrestin Assay; settings: DiscoveRx PathHunter D2 beta-arrestin recruitment, luminescence
Excerpt: There is great interest in identifying small molecule ligands for G-protein coupled receptors (GPCRs) as nearly 50% of all FDA-approved drugs target these important receptor proteins. […] Amongst the dopamine receptors (DARs), the D2 is arguably one of the most validated drug targets in neurology and psychiatry. For instance, all receptor-based antiparkinsonian drugs primarily work via stimulating the D2 DAR, whereas all FDA-approved antipsychotic agents are antagonists of this receptor. The D2 DAR is also therapeutically targeted in other disorders such as restless legs syndrome, tardive dyskinesia, Tourette's syndrome, and hyperprolactinemia. […] This is an orthogonal assay to test the lead compounds against the D2 receptor, using a beta arrestin assay. NIH Molecular Libraries Probe Production Network [MLPCN] NIH Chemical Genomics Center [NCGC] Grant: NS0676421 PI Name: David Sibley, National Institutes of Neurological Disorders and Stroke
DiscoveRx D2 cells were thawed from frozen stock and seeded at 2,100 cells/ 3 uL/well media (DiscoveRx Plating Reagent 2) with MultiDrop Combi dispenser (Thermo Scientific, Logan, UT) onto white tissue culture treated 1536-well Aurora plates (Brooks Automation, Chelmsford, MA) and allowed to attach overnight at 37 deg C, 5% CO2. Next, 23 nL/well of compound solutions in DMSO were added with a pintool transfer (Kalypsis, San Diego, CA). As the positive control, 1 uL/well dopamine (EC100, 57 uM final concentration) diluted in buffer (HBSS + 10 mM HEPES + SMB + 0.1% Tween-20) was dispensed to 1 column of each plate. The rest of the plate was dispensed with buffer only, 1 uL/well as well. The cells were stimulated by compounds or dopamine control for 90 minutes at 37 deg C, 5% CO2, after which 1.5 ul/well of DiscoveRx detection reagent was added with BioRAPTR FRD dispenser. The detection reagent was prepared by mixing of Galacton Star Substrate, Emerald II solution and PathHunter buffer (supplied by the assay kit) together at 1:5:19 proportion accordingly just prior to dispensing. The plates were incubated at ambient temperature for 1 hour and then the luminescent signal was read on ViewLux plate reader (PerkinElmer, Waltham, MA).

D(2) dopamine receptor (Homo sapiens), sequence (P14416 whole entry, looked up): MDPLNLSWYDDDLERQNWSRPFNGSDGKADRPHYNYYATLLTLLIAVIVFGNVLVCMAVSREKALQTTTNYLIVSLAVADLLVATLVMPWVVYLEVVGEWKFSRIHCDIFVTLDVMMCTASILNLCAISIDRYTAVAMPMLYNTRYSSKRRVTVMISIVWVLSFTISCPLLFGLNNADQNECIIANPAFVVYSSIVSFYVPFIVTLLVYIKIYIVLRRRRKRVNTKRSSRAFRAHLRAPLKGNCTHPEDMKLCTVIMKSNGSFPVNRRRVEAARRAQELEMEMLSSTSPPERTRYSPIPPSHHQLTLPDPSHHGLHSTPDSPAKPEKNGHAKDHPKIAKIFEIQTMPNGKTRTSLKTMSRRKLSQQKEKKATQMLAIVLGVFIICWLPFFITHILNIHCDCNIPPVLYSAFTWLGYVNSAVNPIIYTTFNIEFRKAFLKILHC

Potency, active:
CN1C(=O)c2ccccc2[S@](=O)c2ccc(C(=O)NCc3ccc(Br)cc3)cc21 1020 nM, CCN1C(=O)c2ccccc2[S@](=O)c2ccc(C(=O)NCc3ccc(C#N)cc3)cc21 257 nM, CCN1C(=O)c2ccccc2[S@](=O)c2ccc(C(=O)N[C@H](C)c3ccc4ccccc4c3)cc21 2890 nM, CCN1C(=O)c2ccccc2S(=O)c2ccc(C(=O)NCc3ccc(OC)cc3)cc21 (configuration not stated) 2890 nM, CCN1C(=O)c2ccccc2[S@](=O)c2ccc(C(=O)NCc3ccc(F)cc3)cc21 576 nM, CCN1C(=O)c2ccccc2[S@](=O)c2ccc(C(=O)N[C@H](C)c3ccc(Br)cc3)cc21 1290 nM, CN1C(=O)c2ccccc2S(=O)c2ccc(C(=O)NCCc3cccs3)cc21 (configuration not stated) 913 nM, CN1C(=O)c2ccccc2[S@](=O)c2ccc(C(=O)NCCN3CCCC3)cc21 363 nM, CCN1C(=O)c2ccccc2[S@](=O)c2ccc(C(=O)NCc3ccc(OC)cc3)cc21 1150 nM, CN1C(=O)c2ccccc2[S@](=O)c2ccc(C(=O)NCCc3cccs3)cc21 725 nM, CN1C(=O)c2ccccc2[S@](=O)c2ccc(C(=O)NCc3cccnc3)cc21 2890 nM, CN1C(=O)c2ccccc2[S@](=O)c2ccc(C(=O)NCc3ccc(Cl)cc3)cc21 2890 nM
